By viability is commonly meant a read-out of living cells in per cent, often relative to untreated cells.

SMILES strings stand for the structures. Records with an inconclusive call do not appear. A number with no mark means an inactive call. Calls of active or inactive are those of the source. Calls come from the whole dose curve; as a rule, active = well fitted cell-killing curve with a large enough effect; inconclusive = small, poorly fitted or top-dose-only effect, or effect the other way; inactive = no such curve, though single readings can be large or run the other way.
Potency is the fitted concentration of half-maximal effect.

The nature of one test: Quantitative High-Throughput drug screen in 47 multiple myeloma cell lines against the NCATS MIPE library collection: XG1_PLB cell viability assay (AID 1919866). Note: nearly all actives have a fitted effect of over 35% in size. Conditions: CellTiter-Glo ATP, 48 h; series mostly up to 45.8 µM; viability: at the top concentration. In outline: (§1)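 qHTS format: cells plated (500/well), pin-dosed with MIPE 4.0 compounds, kept 48 h at 37 °C. Readout was CellTiter-Glo luminescence, median RLU.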
(In general: ATP-based viability assays read luminescence as a measure of living cells.)
On to `CN1CCC(=C2c3ccccc3C=Cc3ccccc32)CC1`, for which the Potency is 13.2 µM (active).

Regarding `CN(C)CCCN1c2ccccc2CCc2ccc(Cl)cc21`, the Potency was 0.372 µM (active).

With `COc1cc2nc(N3CCN(C(=O)C4COc5ccccc5O4)CC3)nc(N)c2cc1OC` (stereo not drawn), the Potency is 29.6 µM (active).

As for `Cc1cc(C(C)(C)C)c(O)c(C)c1CC1=NCCN1`, the “viability” value is 100%.

On to `COc1cc2nc(N(C)CCCNC(=O)C3CCCO3)nc(N)c2cc1OC` (stereo not drawn), for which the “viability” value was 97.9%.

In the case of `CC(C)(Oc1ccc(C2CC2(Cl)Cl)cc1)C(=O)O` (stereo not drawn), the “viability” value is 108% [at 92.2 µM].

Turning to `COc1cc2nc(N3CCN(C(=O)c4ccco4)CC3)nc(N)c2cc1OC`, the Potency is 8.33 µM (active).

Take `CN(C)C(=O)C(CCN1CCC(O)(c2ccc(Cl)cc2)CC1)(c1ccccc1)c1ccccc1`: the Potency is 18.7 µM (active).

With `COc1ccc2[nH]cc(CCNC(C)=O)c2c1`, the “viability” value was 123%.

On to `CC#C[C@]1(O)CC[C@H]2[C@@H]3CCC4=CC(=O)CCC4=C3[C@@H](c3ccc(N(C)C)cc3)C[C@@]21C`, for which the Potency is 0.743 µM (active).

For the compound `NC(=O)NO`, the Potency is 9.35 µM (active).

On to `Cn1c(=O)c2c(ncn2C)n(C)c1=O`, for which the “viability” value was 113%.

As for `CC[C@@]1(O)C(=O)OCc2c1cc1n(c2=O)Cc2cc3c(CN(C)C)c(O)ccc3nc2-1`, the Potency was 0.0743 µM (active).

`CC(C(=O)O)c1cccc(C(=O)c2ccccc2)c1` (stereo not drawn): the Potency was 14.8 µM (active).

Take `O=C(Nc1ccc([N+](=O)[O-])cc1Cl)c1cc(Cl)ccc1O`: the Potency was 0.935 µM (active).

As to `Cc1cc(C(C)(C)C)cc(C)c1CC1=NCCN1`, the “viability” value was 92.8%.

Consider `O=c1[nH]cc(F)c(=O)[nH]1`, for which the Potency is 7.43 µM (active).

For the compound `CN(Cc1cnc2nc(N)nc(N)c2n1)c1ccc(C(=O)N[C@@H](CCC(=O)O)C(=O)O)cc1`, the Potency is 0.0372 µM (active).

`O=C1c2c(O)ccc(O)c2C(=O)c2c(NCCNCCO)ccc(NCCNCCO)c21`: the Potency is 0.332 µM (active).

For `OCCN(CCO)c1nc(N2CCCCC2)c2nc(N(CCO)CCO)nc(N3CCCCC3)c2n1`, the Potency is 23.5 µM (active).

Regarding `CN1CCC(=C2c3ccccc3CC(=O)c3sccc32)CC1`, the Potency was 8.33 µM (active).

Take `COc1ccccc1OCC(O)CN1CCN(CC(=O)Nc2c(C)cccc2C)CC1` (stereo not drawn): the “viability” value is 118%.

For `Nc1nc2c(ncn2COC(CO)CO)c(=O)[nH]1`, the Potency was 23.5 µM (active).

With `CC(C)NCC(O)c1ccc(O)c(O)c1` (stereo not drawn), the Potency was 1.87 µM (active).

On to `CCC1(c2ccccc2)C(=O)NCNC1=O`, for which the Potency was 2.96 µM (active).

On to `CC[N+](CC)(CC)CCOc1cccc(OCC[N+](CC)(CC)CC)c1OCC[N+](CC)(CC)CC`, for which the “viability” value is 93.7%.

Consider `CS(=O)(=O)CCNCc1ccc(-c2ccc3ncnc(Nc4ccc(OCc5cccc(F)c5)c(Cl)c4)c3c2)o1`, for which the Potency was 0.0187 µM (active).

On to `CN1C(C(=O)Nc2ccccn2)=C(O)c2ccccc2S1(=O)=O`, for which the “viability” value is 104%.

`CCN1CCCC1CNC(=O)c1cc(S(=O)(=O)CC)c(N)cc1OC` (stereo not drawn): the “viability” value is 146%.

As for `CN1CCN(CCCN2c3ccccc3Sc3ccc(Cl)cc32)CC1`, the Potency is 14.8 µM (active).

The next test can be described thus: Quantitative High-Throughput drug screen in 47 multiple myeloma cell lines against the NCATS MIPE library collection: VP6_DJ cell viability assay (AID 1919867).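 For viability (% of DMSO): 100% = DMSO-only wells and 0% = wells with media alone.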 Note: nearly all actives have a fitted effect of over 40% in size. The settings on record: ATP luminescence, 48 h; series mostly up to 45.8 µM; viability (% of DMSO): at the top concentration. The gist of the method: as §1
As to `CN1CCC(=C2c3ccccc3C=Cc3ccccc32)CC1`, the Potency is 16.6 µM (active).

For the compound `CN(C)CCCN1c2ccccc2CCc2ccc(Cl)cc21`, the Potency is 0.935 µM (active).

Turning to `Cc1cc(C(C)(C)C)c(O)c(C)c1CC1=NCCN1`, the “viability (% of DMSO)” value was 124%.

Take `COc1cc2nc(N(C)CCCNC(=O)C3CCCO3)nc(N)c2cc1OC` (stereo not drawn): the “viability (% of DMSO)” value was 87.3%.

For the compound `COc1cc2nc(N3CCN(C(=O)c4ccco4)CC3)nc(N)c2cc1OC`, the Potency was 10.5 µM (active).

Consider `CN(C)C(=O)C(CCN1CCC(O)(c2ccc(Cl)cc2)CC1)(c1ccccc1)c1ccccc1`, for which the Potency was 20.9 µM (active).

With `COc1ccc2[nH]cc(CCNC(C)=O)c2c1`, the “viability (% of DMSO)” value was 143%.

As for `CC#C[C@]1(O)CC[C@H]2[C@@H]3CCC4=CC(=O)CCC4=C3[C@@H](c3ccc(N(C)C)cc3)C[C@@]21C`, the Potency was 0.833 µM (active).

As to `NC(=O)NO`, the Potency is 1.05 µM (active).

Take `Cn1c(=O)c2c(ncn2C)n(C)c1=O`: the “viability (% of DMSO)” value was 117%.

`CC[C@@]1(O)C(=O)OCc2c1cc1n(c2=O)Cc2cc3c(CN(C)C)c(O)ccc3nc2-1`: the Potency was 1.48 µM (active).

With `CN(C)C(=N)N=C(N)N`, the “viability (% of DMSO)” value is 170%.

With `CC(C(=O)O)c1cccc(C(=O)c2ccccc2)c1` (stereo not drawn), the Potency was 14.8 µM (active).

Regarding `O=C(Nc1ccc([N+](=O)[O-])cc1Cl)c1cc(Cl)ccc1O`, the Potency is 0.743 µM (active).

For the compound `O=c1[nH]cc(F)c(=O)[nH]1`, the Potency was 5.9 µM (active).

Take `CN(Cc1cnc2nc(N)nc(N)c2n1)c1ccc(C(=O)N[C@@H](CCC(=O)O)C(=O)O)cc1`: the Potency was 0.0662 µM (active).

On to `O=C1c2c(O)ccc(O)c2C(=O)c2c(NCCNCCO)ccc(NCCNCCO)c21`, for which the Potency is 0.662 µM (active).

As to `OCCN(CCO)c1nc(N2CCCCC2)c2nc(N(CCO)CCO)nc(N3CCCCC3)c2n1`, the Potency is 23.5 µM (active).

Regarding `CN1CCC(=C2c3ccccc3CC(=O)c3sccc32)CC1`, the Potency was 9.35 µM (active).

Regarding `COc1ccccc1OCC(O)CN1CCN(CC(=O)Nc2c(C)cccc2C)CC1` (stereo not drawn), the “viability (% of DMSO)” value is 136%.

With `Nc1nc2c(ncn2COC(CO)CO)c(=O)[nH]1`, the Potency was 18.7 µM (active).

Turning to `CC(C)NCC(O)c1ccc(O)c(O)c1` (stereo not drawn), the Potency was 0.0332 µM (active).

For `NC12CC3CC(CC(C3)C1)C2`, the Potency is 3.32 µM (active).

As for `CCC1(c2ccccc2)C(=O)NCNC1=O`, the Potency was 4.69 µM (active).

As for `CS(=O)(=O)CCNCc1ccc(-c2ccc3ncnc(Nc4ccc(OCc5cccc(F)c5)c(Cl)c4)c3c2)o1`, the Potency is 1.66 µM (active).

With `CN1C(C(=O)Nc2ccccn2)=C(O)c2ccccc2S1(=O)=O`, the “viability (% of DMSO)” value is 134%.

In the case of `CCN1CCCC1CNC(=O)c1cc(S(=O)(=O)CC)c(N)cc1OC` (stereo not drawn), the “viability (% of DMSO)” value is 145%.

Regarding `CN1CCN(CCCN2c3ccccc3Sc3ccc(Cl)cc32)CC1`, the Potency was 10.5 µM (active).

The record behind these values is PubChem BioAssay (NCATS).
